Measurements published in PubChem BioAssay (NCATS).
Records with an inconclusive call do not appear. Activity calls are given as the source filed them. Calls come from the whole dose curve; as a rule, active = well fitted curve in the direction sought with a large enough effect; inconclusive = small, poorly fitted or top-dose-only effect, or another doubt; inactive = no such curve, though single readings can be large; an effect the other way counts as inactive or inconclusive. Where a SMILES comes first, the peptide text is derived from it. The star is where a group is joined. Cbz = O=C(OCc1ccccc1)*; CH2F = FC*

Tests used:
[1] = test system: HACAT; assay: qHTS assay to identify novel small-molecules to repurpose for Merkel cell carcinoma treatment (AID 1296009); conditions: MCC and control cell lines, CellTiter-Glo viability, 72 h; at 44.8 µM (top of the series) unless noted; note: nearly all actives have a fitted effect of over 60% in size
Procedure, shortened: (§1)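 Viability readout: ATP luminescence (CellTiter-Glo) after 72 hr drug exposure at 37 degree celsius. Dose-response format was 8 points for NPC and 11 points for MIPE; data normalized to in-plate controls.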

[2] = test system: NIH3T3; assay: as above; conditions: MCC and control cell lines, CellTiter-Glo viability, 72 h; at 44.8 µM (top of the series) unless noted
Procedure, shortened: as §1

[3] = test system: C33A; assay: Primary qHTS to identify gynecologic anti-cancer compounds using libraries of approved drugs and bioactive compounds (AID 1345084); conditions: Gynecologic cancer cell panel viability, ATPlite luminescence, 48 h; series mostly up to 57.5 µM; note: % is set by controls: 0 for no effect and ±100 for the full control effect; nearly all actives have a fitted effect of over 55% in size
Procedure, shortened: (§2)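 Five-concentration response, 48 h; readout is ATP-driven luciferase luminescence.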

[4] = test system: CASKI; assay: as above; conditions: Gynecologic cancer cell panel viability, ATPlite luminescence, 48 h; series mostly up to 57.5 µM
Procedure, shortened: as §2

[5] = test system: Es-2; assay: as above; conditions: Gynecologic cancer cell panel viability, ATPlite luminescence, 48 h; series mostly up to 57.5 µM
Procedure, shortened: as §2

[6] = test system: HeLa; assay: as above; conditions: Gynecologic cancer cell panel viability, ATPlite luminescence, 48 h; series mostly up to 57.5 µM
Procedure, shortened: as §2

[7] = test system: Hek293T; assay: as above; conditions: Gynecologic cancer cell panel viability, ATPlite luminescence, 48 h, control line for the selectivity index; series mostly up to 57.5 µM
Procedure, shortened: as §2

[8] = test system: JEG-3; assay: as above; conditions: Gynecologic cancer cell panel viability, ATPlite luminescence, 48 h; series mostly up to 57.5 µM
Procedure, shortened: as §2

[9] = test system: CAOV3; assay: as above; conditions: Gynecologic cancer cell panel viability, ATPlite luminescence, 48 h; series mostly up to 57.5 µM
Procedure, shortened: as §2

CN(C)CCC[C@]1(c2ccc(F)cc2)OCc2cc(C#N)ccc21
inactive: outcome [1] | outcome [2] | Potency [3] | outcome [4] | Potency [5] | Potency [6] | Potency [7] | Potency [8]

CC(=O)OC1C(CO)OC(O[C@H]2[C@H](OC(=O)[C@]34CCC(C)(C)C[C@H]3C3=CCC5[C@@]6(C)CC[C@H](O[C@@H]7O[C@H](C(=O)O)[C@@H](O)[C@H](O[C@@H]8OC[C@@H](O)[C@H](O)[C@H]8O)[C@H]7O[C@@H]7O[C@H](CO)[C@H](O)[C@H](O)[C@H]7O)[C@@](C)(C=O)C6CC[C@@]5(C)[C@]3(C)C[C@H]4O)O[C@H](C)[C@H](OC3OC(C)C(OC4OCC(O)C(O)C4O)C(O)C3O)[C@@H]2O)C(O)C1O (stereo not given in full)
inactive: outcome [1] inactive [at 9.27 µM] | outcome [2] inactive [at 9.27 µM] | activity change, negative = cytotoxicity [3] 12.2% [at 6.55 µM] | activity change, negative = cytotoxicity [4] 7.74% [at 6.55 µM] | activity change, negative = cytotoxicity [5] -0.286% [at 6.55 µM] | activity change, negative = cytotoxicity [6] -1.51% [at 6.55 µM] | activity change, negative = cytotoxicity [7] 1.03% [at 6.55 µM] | activity change, negative = cytotoxicity [8] 3.7% [at 6.55 µM]

C=C1[C@H](OC(C)=O)[C@H]2[C@@H](OC(C)=O)C(C)C[C@]2(OC(C)=O)C(=O)[C@H](C)/C=C/C(C)(C)C(=O)[C@H](OC(=O)C(C)C)[C@H]1OC(C)=O (stereo not given in full)
inactive: outcome [1] inactive [at 17.4 µM] | outcome [2] inactive [at 17.4 µM] | Potency [3] | Potency [9] | outcome [4] | Potency [5] | Potency [7] | Potency [8]

CC(C)(O)C1CCC2(C)CCCC(C)(O)C2C1 (stereo not given)
inactive: outcome [1] | outcome [2] | Potency [3] | outcome [4] | Potency [5] | Potency [6] | Potency [7] | Potency [8]

O=c1[nH]ccc2nc(-c3ccc(CN4CCC(c5nc(-c6ccccn6)n[nH]5)CC4)cc3)c(-c3ccccc3)cc12
inactive: outcome [1] | outcome [2] | Potency [3] | Potency [9] | outcome [4] | Potency [5] | Potency [6] | Potency [8]

C=C1CC[C@@]2(OC1)O[C@H]1CC3[C@@H]4CC=C5C[C@H](O[C@H]6OC[C@@H](O)C(O)[C@@H]6O[C@@H]6O[C@@H](C)[C@H](O)[C@@H](O[C@@H]7O[C@H](CO)[C@@H](O)[C@H](O)[C@H]7O)[C@H]6O)C[C@@H](O)[C@]5(C)C4CC[C@]3(C)[C@H]1[C@@H]2C (stereo not given in full)
inactive: outcome [1] inactive [at 9.27 µM] | outcome [2] inactive [at 9.27 µM] | activity change, negative = cytotoxicity [3] 2.1% [at 11.6 µM] | activity change, negative = cytotoxicity [9] -11% [at 11.6 µM] | activity change, negative = cytotoxicity [4] -7.31% [at 11.6 µM] | activity change, negative = cytotoxicity [5] -3.81% [at 11.6 µM] | activity change, negative = cytotoxicity [6] 12.1% [at 11.6 µM] | activity change, negative = cytotoxicity [7] 9.36% [at 11.6 µM] | activity change, negative = cytotoxicity [8] -8.07% [at 11.6 µM]

COc1ccc(C2(O)c3c(ccc4c3OC(C)(CCC=C(C)C)C=C4)NC(=O)C2OC)cc1 (stereo not given)
inactive: outcome [1] inactive [at 17.4 µM] | outcome [2] inactive [at 17.4 µM] | Potency [3] | Potency [9] | Potency [5] | Potency [6] | Potency [7] | Potency [8]

C=C1C(O)C(O)C2(CC3C(C)=CCC4C(C)(C(=O)O)CCCC34C)OC2C1O (stereo not given)
inactive: outcome [1] | outcome [2] | Potency [3] | Potency [9] | outcome [4] | Potency [5] | Potency [6] | Potency [7] | Potency [8]

CC1(C)C[C@@H]2[C@H](C1)[C@@]1(C)C[C@]13C(O)OC[C@]3(O)[C@H]2O (stereo not given in full)
inactive: outcome [1] | outcome [2] | Potency [3] | Potency [9] | outcome [4] | Potency [5] | Potency [6] | Potency [7] | Potency [8]

COC(=O)CC[C@H](NC(=O)[C@H](CC(C)C)NC(=O)OCc1ccccc1)C(=O)N[C@@H](Cc1cnc[nH]1)C(=O)N[C@@H](CC(=O)OC)C(=O)CF (Cbz-LE(OMe)HD(OMe)-CH2F)
inactive: outcome [1] inactive [at 9.27 µM] | outcome [2] inactive [at 9.27 µM] | activity change, negative = cytotoxicity [3] 16.8% [at 11.6 µM] | activity change, negative = cytotoxicity [9] 7.02% [at 11.6 µM] | activity change, negative = cytotoxicity [4] 26% [at 11.6 µM] | activity change, negative = cytotoxicity [5] 0.76% [at 11.6 µM] | activity change, negative = cytotoxicity [6] 6.25% [at 11.6 µM] | activity change, negative = cytotoxicity [7] 2.96% [at 11.6 µM] | activity change, negative = cytotoxicity [8] -14.9% [at 11.6 µM]

CC1(C)CC[C@]2(C(=O)O[C@@H]3O[C@H](CO[C@@H]4O[C@H](CO[C@@H]5O[C@H](CO)[C@H](O)[C@H](O)[C@H]5O)[C@@H](O)[C@H](O)[C@H]4O)[C@@H](O)[C@H](O[C@@H]4O[C@H](CO)[C@@H](O)[C@H](O)[C@H]4O)[C@H]3O)[C@H](O)C[C@]3(C)C(=CCC4[C@@]5(C)CC[C@H](O[C@@H]6OC[C@@H](O)[C@H](O)[C@H]6O)[C@@](C)(C(=O)O)C5CC[C@]43C)[C@@H]2C1 (stereo not given in full)
inactive: outcome [1] inactive [at 9.27 µM] | outcome [2] inactive [at 9.27 µM] | activity change, negative = cytotoxicity [3] 12.5% [at 6.55 µM] | activity change, negative = cytotoxicity [9] 1.69% [at 6.55 µM] | activity change, negative = cytotoxicity [4] -1.12% [at 6.55 µM] | activity change, negative = cytotoxicity [5] -9.51% [at 6.55 µM] | activity change, negative = cytotoxicity [6] 2.81% [at 6.55 µM] | activity change, negative = cytotoxicity [7] -1.44% [at 6.55 µM] | activity change, negative = cytotoxicity [8] -1.76% [at 6.55 µM]

CC1(C)CC[C@]2(C(=O)O[C@@H]3O[C@H](CO)[C@@H](O)[C@H](O)[C@H]3O)CC[C@]3(C)C(=CCC4[C@@]5(C)CC[C@H](OC6OC(C(=O)O)C(OC7OC(CO)C(O)C(O)C7O)C(O)C6O)C(C)(C)C5CC[C@]43C)C2C1 (stereo not given in full)
inactive: outcome [1] inactive [at 9.27 µM] | outcome [2] inactive [at 9.27 µM] | activity change, negative = cytotoxicity [3] 1.52% [at 11.6 µM] | activity change, negative = cytotoxicity [4] 15.2% [at 11.6 µM] | activity change, negative = cytotoxicity [5] 1.85% [at 11.6 µM] | activity change, negative = cytotoxicity [6] 2.77% [at 11.6 µM] | activity change, negative = cytotoxicity [7] 10.4% [at 11.6 µM] | activity change, negative = cytotoxicity [8] 9.79% [at 11.6 µM]

COCCCc1sc(-c2ccccc2)nc1C(=O)Nc1ccccc1-c1nc2cc(CN3CCCC3)cnc2s1
inactive: outcome [1] inactive [at 17.4 µM] | outcome [2] inactive [at 17.4 µM] | Potency [3] | Potency [9] | outcome [4] | Potency [5] | Potency [6] | Potency [7] | Potency [8]

CCNC(=O)C1CC(F)(c2ccc(CN3CCCC3)c(F)c2)C1 (stereo not given)
inactive: outcome [1] | outcome [2] | Potency [3] | outcome [4] | Potency [5] | Potency [6] | Potency [7] | Potency [8]

C/C(=C\C(=O)C[C@@]12C(=O)O[C@]3(C)CC[C@H]1C[C@H]23)C(N)=O
inactive: outcome [1] | outcome [2] | Potency [3] | Potency [9] | outcome [4] | Potency [5] | Potency [6] | Potency [7] | Potency [8]

CC1CC(=O)C2C(O)(C1)CC(O)C13OC1c1c(O)cccc1C(=O)C23O (stereo not given)
inactive: outcome [1] | outcome [2] | Potency [3] | Potency [9] | outcome [4] | Potency [5] | Potency [6] | Potency [8]
